Bioassay records (PubChem)
Only some compounds are listed: those with a hit (about 0.9% of all), similar ones and a draw of the others.
A488 autofl = A488 region autofluorescence; max dye equivalency, M; hit rate 0.1% among 59,000; compound autofluorescence, A488 spectral region, dye equivalency; Compound Type: qHTS ECL - MLSMR
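Compound autofluorescence was read in 100 mM Tris pH 8.0 after 15 min at room temperature, ex 480 nm/em 540 nm. Intensities were converted to A488 dye-equivalent concentration using an on-plate six-point A488 standard curve.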
A647 fluor = compound fluoresces in the A647 spectral region; Compound fluorescence, A647 channel (570/671 nm), Tris buffer; max dye-equivalent concentration, M; 59,000 tested, under 10 active; AID 592;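 also: values scaled relative to a standard on each plate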
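Fluorescence read (570 nm ex, 671 nm em) after 15 min RT incubation of compounds in 100 mM Tris buffer, pH 8.0; values expressed as dye-equivalent concentration against a six-point A647 standard series on each plate.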
Rhodamine autofl = compound autofluorescence in rhodamine spectral region. Rhodamine-region fluorescence, 547/598 nm, Tris buffer; stronger effect = higher value. max dye-equivalent concentration, M. hit rate 0.05% among 59,000. AID 594; in the data active = max dye-equivalent concentration above about 11 nM; inconclusive = between about 1.1 nM and that limit
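Intensities are converted to rhodamine-equivalent concentration using a six-point rhodamine standard on each plate. Compounds sit 15 min at room temperature in 100 mM Tris buffer, pH 8.0; read uses the 547/598 nm excitation/emission pair.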
TexasRed autofl = compounds fluorescent in Texas Red spectral region; Compound fluorescence, Texas Red channel, 547/618 nm; stronger effect = higher value; hit rate 0.06% among 59,000; max dye-equivalent concentration, M; in the data active = max dye-equivalent concentration above about 10 nM; inconclusive = between about 1.1 nM and that limit
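Pin-transferred compounds and Texas Red standards go into 100 mM Tris buffer, pH 8.0. After 15 min at room temperature, plates are imaged with 547/618 nm filters. Each value is a dye-equivalent concentration derived from the per-plate dye curve.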
Fluorescein fluor = compound fluoresces in the fluorescein spectral region | max fluorescein-equivalent concentration, M | Compound autofluorescence, 480/540 nm, fluorescein-equivalent; stronger effect = higher value | hit rate 0.91% among 59,000; in the data active = max fluorescein-equivalent concentration above about 10 nM; inconclusive = between about 1.1 nM and that limit
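In this qHTS profile, compound fluorescence was measured with a 480 nm/540 nm filter pair following a 15-min room-temperature incubation in 100 mM Tris (pH 8.0). A six-point fluorescein series on each plate served for normalization.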
Resorufin fluor = resorufin region autofluorescence; Compound fluorescence, resorufin region 547/598 nm, buffer; stronger effect = higher value; max dye-equivalent concentration, M; hit rate 0.04% among 59,000; AID 588
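Intrinsic fluorescence profiled in the resorufin window (ex 547 nm, em 598 nm) after 15 min at room temperature in pH 8.0 Tris buffer (100 mM); responses normalized against a six-point resorufin standard series as dye-equivalent concentration.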
Active calls of the source: *; i = inactive; ? = inconclusive; ! = repeats disagree. Unless noted, no rule for the calls is given here.

SMILES	A488 autofl	A647 fluor	Rhodamine autofl	TexasRed autofl	Fluorescein fluor	Resorufin fluor
CC(C)n1cc2c3c(cccc31)[C@@H]1C[C@H](C(=O)O[C@@H](C)[C@H](C)O)CN(C)[C@H]1C2	i	1e-09	i	i	1.1e-08M*	i
CC(C)[C@@]1(NC(=O)[C@@H]2C[C@H]3c4cccc5[nH]cc(c45)C[C@@H]3N(C)C2)O[C@]2(O)[C@H]3CCCN3C(=O)[C@H](Cc3ccccc3)N2C1=O	i	5.8e-09	i	?	i	i
CC[C@H](CO)NC(=O)[C@@H]1C=C2c3cccc4[nH]cc(c34)C[C@@H]2N(C)C1	i	1.8e-08	i	i	2.7e-08M*	i
COc1cc(C=C(C#N)C#N)cc(O)c1O	i	3.7e-08	i	i	2.5e-08M*	i
C[C@@]12CC[C@H]3[C@@H](CCC4=C(O)C(=O)CC[C@]43C)[C@H]1CCC2=O	i	4e-08	i	i	?	i
O=C(O)c1ccccc1-c1c2cc(Br)c(=O)cc-2oc2[c]([Hg])c(O)c(Br)cc12	7.8e-07M*	2.8e-08	3.8e-07M*	1.5e-08M*	1.7e-05M*	2.9e-07M*
CNc1ccc2oc(C[C@@H]3O[C@@]4(CC[C@H]3C)O[C@@H]([C@@H](C)C(=O)c3ccc[nH]3)[C@@H](C)C[C@H]4C)nc2c1C(=O)O	i	3.7e-08	i	i	?	i
C=CCn1c(O)c(C=Nc2ccc(N(CC)CC)cc2)c(=O)[nH]c1=O	i	1e-09	i	i	1.4e-08M*	i
CC(C)[C@@]1(NC(=O)[C@@H]2C[C@@H]3c4cccc5[nH]cc(c45)C[C@H]3N(C)C2)O[C@@]2(O)[C@@H]3CCCN3C(=O)[C@H](Cc3ccccc3)N2C1=O	i	1e-09	i	i	?	i
CCN(CC)c1ccc(N=Cc2c(O)n(CCC3=CCCCC3)c(=O)[nH]c2=O)cc1	?	3.5e-09	i	i	9.3e-08M*	i
C=CCn1c(O)c(C=NCCN(C)C)c(=O)[nH]c1=O	i	1e-09	i	i	?	i
CCOC(=O)c1c(N)n(CCN2CCCCC2)c2nc3ccccc3nc12	i	1e-09	i	i	i	i
CSC([N-]/N=C/c1cccc(C)n1)=[S]=[Cu].CS[C@H]([S-])[N-]/N=C/c1cccc(C)n1	i	2.1e-08	i	i	i	i
C[C@@H]1[C@H]2C=C[C@@H]1[C@@H](c1c3ccc(=O)c(O)c-3oc3c(O)c(O)ccc13)[C@@H]2C(=O)O	i	5.1e-08	i	i	?	i
CC[C@H](CO)NC(=O)[C@H]1C=C2c3cccc4[nH]cc(c34)C[C@H]2N(C)C1	i	1e-09	i	i	?	i
CC1=NCCc2c1[nH]c1cc(O)ccc21	4.5e-07M*!	1.3e-08	?	i	2.1e-07M*	i
CC(C)(C)OC(=O)c1c(N)n(Cc2ccco2)c2nc3ccccc3nc12	i	1e-08	i	i	2.8e-08M*	i
Cc1ccc(-n2c(O)c(C=Nc3ccccc3N)c(=O)[nH]c2=O)cc1C	i	3.2e-08	i	i	?	i
O=c1ccc2cc(O[C@@H]3O[C@@H](CO)[C@@H](O)[C@@H](O)[C@H]3O)c(O)cc2o1	i	2.5e-08	i	i	i	i
CC(C)C[C@H]1C(=O)N2CCC[C@@H]2[C@@]2(O)O[C@](NC(=O)[C@@H]3C=C4c5cccc6[nH]cc(c56)C[C@@H]4N(C)C3)(C(C)C)C(=O)N12	?	1e-09	i	i	4.9e-08M*	i
Nc1c(C(=O)NCCN2CCOCC2)c2nc3ccccc3nc2n1Cc1ccco1	i	4e-08	i	i	1.9e-08M*	i
CN1C[C@@H](CNC(=O)OCc2ccccc2)C[C@H]2c3cccc4c3c(cn4C)C[C@@H]21	?	1e-09	i	i	3.9e-08M*	i
CC(C)[C@H]1C(=O)N2CCC[C@@H]2[C@]2(O)O[C@@](NC(=O)[C@H]3C=C4c5cccc6[nH]cc(c56)C[C@H]4N(C)C3)(C(C)C)C(=O)N12	i	2.9e-09	i	i	2.7e-08M*	i
CCCC[N+]1(C)[C@@H]2CC(OC(=O)[C@@H](CO)c3ccccc3)C[C@H]1[C@H]1O[C@H]12 (stereo partly specified)	i	4.9e-08	i	i	?	i
